Test results taken from PubChem BioAssay AID651813 (National Center for Advancing Translational Sciences (NCATS), 2012).
Hit rate of the full screen: of about 2,100 compounds, about 1,100 (52%) were called active. About 27% were inconclusive and are not listed. The call rests on the fitted dose curve; in most records, active means well fitted inhibition curve with a large enough effect; inconclusive means small, poorly fitted or top-dose-only effect; inactive means no such curve, though single readings can be large or run the other way. So high a share suggests a set chosen from earlier hits. This is one part of the list.
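Further: hits raise yellow fluorescence by blocking Vif-driven A3G-eYFP degradation; nearly all actives have a fitted effect of over 70% in size.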
Potency means the concentration at half of the fitted maximal effect.
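Wherever max response is given: max response given as percent of control signal.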

The molecules below were run against DNA dC->dU-editing enzyme APOBEC-3G (Homo sapiens) (UniProt Q9HC16) (assay: qHTS for inhibitors of Vif-A3G interactions: Cherry picks counterscreen). Settings: HeLa A3G-eYFP + Vif (tagged APOBEC3G with the HIV-1 protein that degrades it), eYFP fluorescence, 24 h.
Sequence of DNA dC->dU-editing enzyme APOBEC-3G (Homo sapiens) (Q9HC16 whole entry, looked up): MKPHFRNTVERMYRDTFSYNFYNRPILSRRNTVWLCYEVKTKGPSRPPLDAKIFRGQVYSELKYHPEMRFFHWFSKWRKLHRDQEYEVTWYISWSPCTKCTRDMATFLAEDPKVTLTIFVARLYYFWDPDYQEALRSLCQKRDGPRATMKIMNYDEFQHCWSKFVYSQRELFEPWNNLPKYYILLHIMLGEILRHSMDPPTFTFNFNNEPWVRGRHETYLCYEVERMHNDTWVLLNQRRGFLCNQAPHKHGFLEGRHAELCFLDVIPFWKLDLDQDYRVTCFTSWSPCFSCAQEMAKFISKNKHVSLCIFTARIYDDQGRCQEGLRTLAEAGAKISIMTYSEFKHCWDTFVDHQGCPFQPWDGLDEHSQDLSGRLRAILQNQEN
Method in brief: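 Readout is eYFP fluorescence (488 nm excitation, 500-530 nm emission) measured on Acumen Explorer after 24 h compound exposure, several concentrations, at 37 deg C. Cells: HeLa stably co-expressing Vif and C-terminally eYFP-tagged A3G; MG132 positive control.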
With CN(C)CCN(C(=O)/C=C/c1cccs1)c1nc2c(F)cc(F)cc2s1 the max response was -22.8% (inactive).
In the case of N#Cc1cccn1-c1nccc(-c2cccs2)n1, the Potency is reported as 8.86 µM (active).
For CN(/N=C/c1ccc(N(C)C)cc1)C1=NS(=O)(=O)c2ccccc21, the Potency was 5.59 µM (active).
For CC1C/C(=C/c2cccs2)C(=O)/C(=C/c2cccs2)C1 (stereo not given), the max response was 14.5% (inactive).
Nc1ccccc1C=C1Cc2ccccc2C1=O was tested, and the Potency was 7.31 µM (active).
In the case of CN(C)c1ccc(/C=C/c2nc3ccccc3c(=O)n2CCO)cc1, the Potency is reported as 20.6 µM (active).
With COc1ccc(-c2cc(C(F)F)n3ncc(C(=O)N4CCc5ccccc54)c3n2)cc1 the Potency was 2.23 µM (active).
In the case of N#C/C(=C\c1ccc(N2CCOCC2)o1)C(=O)NC1CCCCC1, the Potency is reported as 17.7 µM (active).
CC(C)n1c(O)c(N=Nc2ccc(Cl)nn2)c2ccccc21 was tested, and the Potency was 18.4 µM (active).
For CCN(CC)c1cc(C)c(/C=C/c2ccnc3ccccc23)cc1C, the Potency was 16.4 µM (active).
For CCCCn1c(N)c(N(CC(C)C)C(=O)Cc2ccc(S(=O)(=O)N3CCOCC3)s2)c(=O)[nH]c1=O, the Potency was 18.4 µM (active).
In the case of Nc1c(C(=O)Nc2ccc(S(=O)(=O)N3CCCC3)cc2)sc2nc3cc4c(cc3cc12)CCC4, the Potency is reported as 10.3 µM (active).
For CC(C)(C)c1ccc(Cn2c(=O)cnc3ccccc32)cc1, the max response was 3.64% (inactive).
With COCCCNC(=S)N/N=C/c1cccc(OC)c1O the max response was 7.9% (inactive).
COc1ccc(N=Cc2oc3ccc4ccccc4c3c2O)cc1 was tested, and the Potency was 18.4 µM (active).
For COc1cccc(-c2ccc3c(N)c(C(=O)c4ccc(Br)cc4)sc3n2)c1, the Potency was 20.6 µM (active).
With Fc1ccc(-c2cnn3c(-c4cccs4)ccnc23)cc1 the Potency was 5.59 µM (active).
With O=C(O)c1ccccc1/C=N/Nc1ccc(S(=O)(=O)N2CCOCC2)cc1[N+](=O)[O-] the max response was -0.239% (inactive).
For COc1ccccc1N1N=C(c2ccc([N+](=O)[O-])cc2)CC1c1ccccc1 (stereo not given), the Potency was 1.25 µM (active).
With COc1cccc(/C=N/NC(=O)c2cc3c(OC)c(OC)ccc3[nH]2)c1OC the Potency was 7.9 µM (active).
With COc1cc(-c2nc3ccc(C)cn3c2NCc2ccccc2)ccc1SC1CCCCC1 the max response was 34.4% (inactive).
In the case of CCCN1CCc2c(sc(NC(=O)c3ccc(S(=O)(=O)N(C)c4ccccc4)cc3)c2C(N)=O)C1, the Potency is reported as 14.6 µM (active).
Cc1[nH]c2ccccc2c1/C=N/NC(=O)c1cc(-c2ccncc2)nc2ccccc12 was tested, and the Potency was 9.94 µM (active).
For Cc1ccc2[nH]c(C(=O)NN=C3CCCCC3)c(-c3ccccc3)c2c1, the max response was 4.2% (inactive).
For COc1cc(OC)c(OC)cc1/C=C1\Oc2cc(OCC(=O)N3Cc4ccccc4C[C@H]3C(=O)O)ccc2C1=O, the Potency was 2.06 µM (active).
In the case of Cc1ccc(/C=N/NC(=O)c2nc3nc(C)cc(C)n3n2)cc1, the max response is reported as -10.8% (inactive).
In the case of Cc1ccc(Nc2nc(Cl)c(C=O)s2)cc1Cl, the Potency is reported as 13 µM (active).
In the case of Cc1ccc(S(=O)(=O)N2CCCCC2)cc1NC(=O)Cn1ncc(Cl)c(Cl)c1=O, the Potency is reported as 12.5 µM (active).
Cc1ccc(Cn2nnc3c(=O)n(CC(=O)NCc4ccccc4)cnc32)cc1 was tested, and the Potency was 8.86 µM (active).
For COc1ccc2c(c1)N(C)/C(=C/c1cccc[n+]1C)S2, the Potency was 17.7 µM (active).
CCOC1=C2CN(S(=O)(=O)c3ccc(C)cc3)[C@H](c3cccc4ccccc34)C[C@H]2C(C#N)(C#N)C(C#N)(C#N)C1 was tested, and the max response was -20.1% (inactive).
For O=C(N/N=C/c1c[nH]c2ccccc12)C1COc2ccccc2O1 (stereo not given), the Potency was 14 µM (active).
O=C(O)CSc1cc(NS(=O)(=O)c2cccc([N+](=O)[O-])c2)c2ccccc2c1O was tested, and the max response was -17.9% (inactive).
With COc1ccc(C(=O)c2sc3nc(C)cc(-c4cccs4)c3c2N)cc1 the Potency was 20.6 µM (active).
CCOC(=O)N1CCc2c(sc3c2C(=O)NC(c2ccc(N(C)C)cc2)N3)C1 (stereo not given) was tested, and the Potency was 4.11 µM (active).
CCCCn1c(N)c(N(CCC(C)C)C(=O)c2ccc([N+](=O)[O-])o2)c(=O)[nH]c1=O was tested, and the max response was -4.38% (inactive).
For CC1=C(C(=O)Nc2cccc(F)c2)C(c2ccsc2)C2=C(CC(C)(C)CC2=O)N1 (stereo not given), the Potency was 1.98 µM (active).
For COc1ccc(C)cc1NCc1cc(=O)oc2cc(-c3ccccc3)c(O)cc12, the max response was -4.57% (inactive).
For O=C(CN1c2cccc3cccc(c23)S1(=O)=O)Nc1ccc(S(=O)(=O)N2CCOCC2)cc1, the max response was -29.7% (inactive).
In the case of COc1ccc(NC(=O)/C(C#N)=C/C=C/c2ccco2)cc1, the Potency is reported as 11.2 µM (active).
In the case of COc1ccc2nc(NC(=S)NC(=O)c3ccco3)sc2c1, the max response is reported as -0.487% (inactive).
CCN(CC)C(=O)Cn1c(C)c(/C=C/c2cc[n+](C)cc2)c2ccccc21 was tested, and the Potency was 15.8 µM (active).
COC1=C/C(=C/c2c(N)n3nc(-c4ccc(C)cc4)sc3nc2=O)C=CC1=O was tested, and the Potency was 20.6 µM (active).
In the case of Cc1cc(NC(=O)CSc2nc(-c3cccs3)nc3ccccc23)no1, the Potency is reported as 3.53 µM (active).
With COC(=O)c1sccc1NC(=S)Nc1cc(C)cc(C)c1 the max response was 5.75% (inactive).
CCOC(=O)c1c(CC(C)C)csc1/N=C/C1C(=O)CCCC1=O was tested, and the max response was -2.9% (inactive).
In the case of CCOc1cccc(-n2nnnc2-c2ccc(OC)cc2)c1, the Potency is reported as 4.98 µM (active).
CCOc1ccc(-c2cc(C(=O)NCCc3ccc(OC)c(OC)c3)c3c(-c4ccc(F)cc4)[nH]nc3n2)cc1 was tested, and the max response was -21% (inactive).
COC(=O)c1ccc(NC(=O)CC2Nc3cc(C)c(C)cc3NC2=O)cc1 (stereo not given) was tested, and the Potency was 20.6 µM (active).
CCCCN1C(=O)/C(=C/C=C2\Oc3ccccc3N2CC)SC1=S was tested, and the max response was 51.7% (inactive).
Cc1cc(C)c(S(=O)(=O)Oc2ccccc2[N+](=O)[O-])c(C)c1 was tested, and the Potency was 3.53 µM (active).
CCCCCCc1cc2cc(-c3nnc(-c4ccccc4OC)o3)c(=O)oc2cc1O was tested, and the Potency was 7.04 µM (active).
With N#CCC(=O)N/N=C/c1ccc(N2N=C(c3ccccc3)CC2c2ccccc2)cc1 (stereo not given) the Potency was 16.4 µM (active).
For COc1ccc(N=Cc2c(O)n(-c3cccc(C)n3)c(=O)c3ccccc23)c(OC)c1, the Potency was 6.51 µM (active).
For CC1(C(=O)NCc2ccccc2)Cc2c(-c3ccc(C(N)=O)cc3)ccnc2O1 (stereo not given), the Potency was 6.27 µM (active).
With O=c1[nH]c2ccccc2n2c(C(F)(F)F)nnc12 the Potency was 20.6 µM (active).
For NN=C1c2ccccc2C(=O)C1C(=O)C(c1ccccc1)c1ccccc1 (stereo not given), the Potency was 15.8 µM (active).
With CC(=O)c1cccc(NC(=O)/C=C/c2ccc([N+](=O)[O-])s2)c1 the Potency was 10.3 µM (active).
With CCOC(=O)C(C)Oc1cccc2c(=O)n(CC(=O)NCc3ccco3)ccc12 (stereo not given) the Potency was 1.4 µM (active).
COc1ccc(C2C(C#N)=C(N)Oc3cc(N)ccc32)cc1OC (stereo not given) was tested, and the Potency was 9.94 µM (active).
For CCOC(=O)c1cc(-c2ccccc2C)n(CC2CC(c3ccc(OC)cc3)=NO2)n1 (stereo not given), the max response was -3.65% (inactive).
In the case of N#CC(C(=S)Nc1ccccc1)c1nc2ccccc2[nH]1 (stereo not given), the max response is reported as -4.48% (inactive).
In the case of C=CCNC(=O)C(C#N)c1nc2ccccc2nc1N1CCN(Cc2ccccc2)CC1 (stereo not given), the max response is reported as -10.2% (inactive).
For Cc1cc(NC(=O)COC(=O)c2ccc(S(=O)(=O)N3CCCc4ccccc43)cc2)no1, the Potency was 4.44 µM (active).
For COc1cc(/C=C2/CCC/C(=C\c3cc(O)c(OC)c(Cl)c3)C2=O)cc(Cl)c1O, the Potency was 14.6 µM (active).
CN1C2CCC1/C(=C/c1cccn1C)C(=O)/C2=C\c1cccn1C was tested, and the Potency was 8.2 µM (active).
In the case of COc1cc(/C=C2\COC/C(=C\c3cc(OC)c(OC)c(OC)c3)C2=O)cc(OC)c1OC, the Potency is reported as 3.14 µM (active).
For CCC(=O)Nc1nc2ccc(NC(=O)c3cc(OC)c(OC)c(OC)c3)cc2s1, the max response was -0.685% (inactive).
For CC(C)(C)c1ccc(Oc2ccc(NC(=O)c3ccccc3C(=O)O)cn2)cc1, the max response was 6.3% (inactive).
In the case of COc1cc(OC)cc(C(=O)N2CC(=O)Nc3ccccc32)c1, the Potency is reported as 3.53 µM (active).
COC(=O)Cn1c(C)c(/C=C/c2cc[n+](C)cc2)c2ccccc21 was tested, and the Potency was 9.2 µM (active).
For CN1C(=O)N(C)c2ccc(C=O)c3cccc1c23, the max response was 1.02% (inactive).
With O=C(N/N=C/c1cccc2ccccc12)c1n[nH]c2c1CCCC2 the Potency was 3.53 µM (active).
C[n+]1ccc(/C=C/c2c[nH]c3ccc(F)cc23)cc1 was tested, and the Potency was 5.8 µM (active).
In the case of COc1ccc(Nc2nc3cc(C)ccc3cc2C#N)cc1, the Potency is reported as 18.4 µM (active).
C(=C\c1c[nH]c2ccccc12)/c1ccc2ccccc2n1 was tested, and the Potency was 16.4 µM (active).
In the case of Cc1ccc2nc(/C(C#N)=C/c3ccc(-c4cccc(Cl)c4)o3)[nH]c2c1, the Potency is reported as 8.2 µM (active).
With COC(=O)C1=C(Nc2ccc(C)cc2)C=C(C)C(C(=O)OC)C1c1cccc(OC)c1 (stereo not given) the Potency was 11.2 µM (active).
For Cc1ccc(NC(=O)/C=C/c2ccc([N+](=O)[O-])s2)c(C)c1, the Potency was 10.3 µM (active).
Cc1ccc(CNC(=O)c2cccc3c2C(=O)c2ccc(N4CCC(C)CC4)cc2S3(=O)=O)cc1 was tested, and the max response was -0.215% (inactive).
With CSc1nsc(/C=C/Nc2ccc(F)cc2)c1C#N the Potency was 16.4 µM (active).
COc1ccc(N=Cc2c(O)c3ccccc3n2C(C)=O)cc1 was tested, and the Potency was 14.6 µM (active).
Fc1ccc(CNc2nc3ccccc3n3nnnc23)cc1 was tested, and the Potency was 23.1 µM (active).
Cc1ccc(CSc2nc(-c3ccc(C(C)(C)C)cc3)nc3cc(=O)[nH]n23)cc1 was tested, and the max response was 28.6% (inactive).
CC(=O)Nc1sc(/C(C#N)=C\c2cccc(Cl)c2)nc1-c1ccc(C)cc1 was tested, and the Potency was 4.61 µM (active).
In the case of Cc1cc2c(cc(C(=O)OCC(=O)NCc3cccs3)n2C(C)C)o1, the Potency is reported as 6.27 µM (active).
For CN(C)c1ccc(C=C2SC(=S)NC2=O)cc1, the Potency was 9.94 µM (active).
With Nc1ccc(/C=C/c2cc(Cl)nc3ccccc23)cc1 the Potency was 20.6 µM (active).
For COc1ccccc1/C=N/NC(=O)c1cc2c(OC)c(OC)ccc2[nH]1, the Potency was 5.59 µM (active).
O=C1CC(c2cc(Br)ccc2F)c2cc3c(cc2N1)CCC3 (stereo not given) was tested, and the Potency was 1.4 µM (active).
